# Screens deposited in PubChem BioAssay by National Center for Advancing Translational Sciences (NCATS).
# D1 antag: human D1 dopamine receptor antagonism; activity change, negative = inhibition, % at 10 µM; AID 504652; 3.2% of 360,000 active; HEK293 TREx D1 cells, calcium flux, dopamine EC80; stronger effect = lower value; P21728; in the data active = activity change below about -30%; also: % is scaled to controls: 0 for no effect and ±100 for the full control effect
#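 Allosteric or orthosteric antagonism assessed as attenuation of the calcium response to EC80 dopamine, added 180 s after compound, in induced HEK293 Trex D1 cells loaded with no-wash calcium dye.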
# D1 agonist: agonists of human D1 dopamine receptor; activation, % at 2 µM; HEK293 T-REx D1 cells, calcium flux, agonist mode; 1% of 360,000 active; in the data active = activation above about 30%; also: 0% is about no effect
#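 Agonism was scored from calcium flux recorded over 180 s (1 read/s) after pintool compound addition, following a 10-cycle baseline. Cells were inducible force-coupled HEK293 TREx D1, plated overnight at 30 C and loaded with no-wash calcium dye.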
# D3 ag: activates the human D3 dopamine receptor. max activation, %. 0.58% of 410,000 active. D3R DiscoveRx beta-arrestin cells, luminescence, 90 min. AID 652048; in the data active = max activation above about 30%; also: 0% is about no effect
# Target sequence (P35462 whole entry, looked up): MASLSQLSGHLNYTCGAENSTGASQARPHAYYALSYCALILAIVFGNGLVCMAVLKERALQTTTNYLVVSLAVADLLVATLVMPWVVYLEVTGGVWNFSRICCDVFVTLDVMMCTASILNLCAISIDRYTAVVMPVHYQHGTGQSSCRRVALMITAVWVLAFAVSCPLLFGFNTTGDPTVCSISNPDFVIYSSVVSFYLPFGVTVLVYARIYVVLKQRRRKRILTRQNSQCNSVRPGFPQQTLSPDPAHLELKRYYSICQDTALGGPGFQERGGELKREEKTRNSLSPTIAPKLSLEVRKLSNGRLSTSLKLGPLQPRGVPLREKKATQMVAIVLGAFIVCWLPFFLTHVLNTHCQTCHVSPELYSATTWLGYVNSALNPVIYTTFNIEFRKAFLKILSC
#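 Agonist-mode cell screen: cells plated at 1500/well and incubated overnight at 37 °C, then exposed to library compounds for 90 min at 37 °C. Detection reagent was added for 30–60 min at room temperature, and luminescence was read.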
# DRD3 antagonist: D3 dopamine receptor (human) antagonism; max response, negative = inhibition, %; 2.5% of 360,000 active; D3R cells, DiscoveRx beta-arrestin luminescence, antagonist mode; stronger effect = lower value; P35462; in the data active = max response below about -50%; inconclusive = no clear call, values can overlap the other calls; also: % is scaled to controls: 0 for no effect and ±100 for the full control effect
#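 Cells expressing the human receptor were seeded at 1500 cells/well, incubated overnight at 37 degrees C in 5% CO2, then exposed to library compounds with dopamine controls for 90 minutes at 37 degrees C before luminescent detection.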
# D1 PAM: enhances dopamine response at the human D1 receptor | P21728 | AID 504651 | potentiation, % at 10 µM | 0.036% of 360,000 active | HEK293 TREx D1 cells, calcium flux, dopamine EC20 potentiation; in the data active = potentiation above about 30%; also: 0% is about no effect
# An asterisk follows results filed as active; ? = inconclusive; . = no result given; ! = a repeat was not active. Sampled rows, rich in hits. Any-hit rate of the full collection: about 6.1%.
SMILES,D1 antag,D1 agonist,D3 ag,DRD3 antagonist,D1 PAM
CC/C(=N\NC(=O)c1ccc(CN(C)S(=O)(=O)c2ccc(C)cc2)cc1)c1ccc(OC(F)F)cc1,-2,2,-2,-21,0
CCOC(=O)[C@@H]1[C@H]2COc3cc(OC)ccc3[C@H]2N2C(=O)N(c3ccc(C(F)(F)F)cc3)C(=O)[C@]12C,.,.,28,17,.
CCN(CC)CCCN(c1ccccc1)C1Cc2ccccc2C1,.,.,-8,.,.
COc1cc(C2CC(=O)N(Cc3cccc(F)c3)c3ccccc3S2)cc(OC)c1OC (stereo not given),-12,12,18,.,-5
CCC(=O)N1c2ccccc2CC1C(=O)NCCCN1CCN(c2cccc(Cl)c2)CC1 (stereo not given),-53*,1,-24,.,-1
CCc1ccc(/C=C2/C(=O)N(c3ccccc3)C(=S)N2CC(=O)OC)s1,2,10,3,-5,6
O=C(Nc1ccc(S(=O)(=O)N2CCOCC2)cc1)c1ccc(Cl)c([N+](=O)[O-])c1,.,.,-7,-23,.
CCCCNCCCOc1ccc(C)cc1Br,-9,21,0,-67*,-5
CCOC(=O)c1cc2sccc2n1CC(=O)Nc1ccc(OC)cc1OC,-39*,7,-4,-5,-3
O=C(CCC(=O)OCC(F)(F)C(F)F)Nc1ccc(F)cc1F,-60*,3,1,6,-4
O=C(Nc1nc(-c2ccc(Cl)cc2)cs1)C1=COCCO1,-14,4,1,5,-3
Cc1c(NC(=O)C(C)OC(=O)COc2ccccc2)c(=O)n(-c2ccccc2)n1C (stereo not given),0,2,2,5,0
CC1(C)CN2C(=O)c3ccccc3C2(C)S1 (stereo not given),1,1,-3,-4,-4
CCN1CCN(CCCNC(=O)c2ccc(/C=C3/Sc4ccccc4N(Cc4ccccc4F)C3=O)cc2)CC1,-18,8,-12,2,-8
Cc1ccccc1C(=O)NNC(=O)C1CCN(C(=O)Nc2ccccc2)CC1,-45*,0,5,15,-7
CCCCCCCCCCCCCCCCSCC(COC)COP(=O)([O-])OCC[N+](C)(C)C (stereo not given),.,.,5,.,.
N#Cc1cc([N+](=O)[O-])ccc1NC(=O)CSc1n[nH]c(=O)[nH]c1=O,.,.,-1,-3,.
CC(OC(=O)C(C)N1C(=O)C2C3C=CC(C4CC34)C2C1=O)C(=O)c1ccccc1 (stereo not given),-38*,10,2,0,2
COc1ccccc1N1CCN(Cc2ccc(OC)c(OC)c2OC)CC1,-8,3,-9,-51*,-3
Nc1nc(N)c(Cc2ccc(Cl)cc2Cl)c(N)n1,-4,20,6,11,-5
COc1ccc(CCNC(=O)c2cc(-c3ccc(C)cc3O)n[nH]2)cc1OC,-1,4,-13,25,-4
CCOC(=O)c1c(C)[nH]c(C)c1S(=O)(=O)N1CCCC(C(=O)N2CCN(c3cccc(Cl)c3)CC2)C1 (stereo not given),5,1,2,.,-3
CCN(CC)CCOC(=O)C(c1ccccc1)c1ccccc1,35,13,-82,-67*,-4
CCc1ccc(NC(=O)CN2C(=O)CC(C)S(=O)(=O)c3ccccc32)cc1 (stereo not given),-32*,0,-4,-9,-3
COc1ccc(Cl)cc1NC(=O)Nc1cccc([N+](=O)[O-])c1C,-64*,7,-17,-76*,-17
SMILES,D1 antag,D1 agonist,D3 ag,DRD3 antagonist,D1 PAM
CNC(=O)c1cc(Oc2ccc(NC(=O)Nc3ccc(Cl)c(C(F)(F)F)c3)cc2)ccn1,1,6,0,-58*,0
COc1ccc(/C=C2/SC(=S)N(NS(=O)(=O)c3ccc(C)cc3)C2=O)cc1,-47*,6,-8,-21,.
O=C(Oc1c(CN2CCOCC2)cc(Cl)c2cccnc12)c1ccccc1Br,-10,0,-28,-80*,-2
O=C(CCc1ccccc1)N1CCCC(Nc2ccc(F)cc2)C1 (stereo not given),-25,-1,-2,-16,3
Cc1cccc(OCC(=O)N/N=C\c2cn(C)c3ccccc23)c1,-34*,22,11,2,-1
Cc1ccc2c(c1)nnn2C1CCN(CC(=O)N2c3ccccc3CC2C)CC1 (stereo not given),10,2,-9,-70*,-4
CCc1cccc(NC(=O)Cn2ncc3c([nH]c4ccc(C)cc43)c2=O)c1,6,2,2,.,-1
COCCn1nnnc1C(c1cccc(C(F)(F)F)c1)N1CCOCC1 (stereo not given),-42*,0,6,0,-5
COc1ccc(C(CNC(=O)c2oc3ccc(C)cc3c2C)N2CCCCC2)cc1 (stereo not given),-2,0,-15,-104*,2
CCC(C)[C@@H](NC(=O)OC(C)(C)C)c1nnc(S(=O)(=O)Cc2cccc(C)c2)o1 (stereo not given in full),-7,4,-26,-54*,-6
O=C(NCC1CCCO1)C1CC(c2ccc(Cl)c(Cl)c2)=NO1 (stereo not given),-32*,15,1,-25,-11
COc1ccc(OCC(=O)N(Cc2sccc2C)C2CCS(=O)(=O)C2)cc1 (stereo not given),-73*!,0,6,-4,-4
CCOC(=O)c1ccc(N2C(=O)c3[nH]nc(-c4ccccc4)c3C2c2ccc(CC)cc2)cc1 (stereo not given),24,5,3,.,7
O=c1[nH]ncc2c3ccccc3n(Cc3ccccc3)c12,.,.,0,-6,.
CC(OC(=O)c1ccc(S(=O)(=O)N(C)C)cc1)C(=O)Nc1ccc(Cl)cn1 (stereo not given),-60*,6,4,3,0
COc1cccc(-c2c(C(=O)N/N=C/c3ccoc3)nnn2-c2nonc2N)c1,9,77*,-11,-16,0
COC(=O)C1=C(C)N(Cc2ccco2)C(=O)N[C@H]1c1ccccc1,-49*,-1,.,.,1
COc1ccc(-c2nc(C#N)c(N3CCc4ccccc4C3)o2)cc1OC,6,0,36*,53,-8
COc1ccc(-c2cc3c(=O)n(CC(=O)NCc4ccc(F)cc4)ncn3n2)cc1,-22,6,-9,-14,-14
COc1cccc(N=Cc2ccc(O)cc2O)c1,-3,1,34*,9,-8
O=C1/C(=C\c2cccs2)CCC/C1=C\c1cccs1,.,.,5,.,.
CCOCc1c(C(=O)Nc2ccc3nc(N4CCOCC4)sc3c2)oc2ccccc12,-32*,0,1,60,-8
CCc1nn2c(=O)cc(COC(=O)c3ccccc3NC(=O)COc3ccc(F)cc3)nc2s1,-3,0,1,.,0
COCCCN=C1NN=C(c2cc(C)n(-c3ccccc3)c2C)CS1,-19,1,5,3,5
O=C1OCCC1Sc1nnnn1-c1ccccc1 (stereo not given),-4,2,-9,5,-1
CN1/C(=C/C(=O)COC(=O)CN2C(=O)C3CC=CCC3C2=O)C(C)(C)c2ccccc21 (stereo not given),.,.,6,-8,.
Cn1cc(S(=O)(=O)N2CCc3ccccc32)cc1C(=O)Nc1ccc(Cl)cc1,-37*,7,1,28,-2
O=c1oc2c3c4c(cc2c(C(F)(F)F)c1CCN1CCOCC1)CCCN4CCC3,17,178*,-3,-26,-1
